Bioassay records (PubChem)
CHRM1 agonist = activates human CHRM1 receptor | activation, % at 3 µM | hit rate 0.33% among 360,000 | CHO-K1 hM1, Fluo-8 calcium fluorescence, agonist mode; 0% DMSO, 100% acetylcholine EC100;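 active = activation above the run's mean compound activation plus 3 SD, cut at about 16% in these data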;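 also: peak over basal fluorescence ratio within a 140 s kinetic read after compound addition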
Target sequence (P11229 whole entry, looked up): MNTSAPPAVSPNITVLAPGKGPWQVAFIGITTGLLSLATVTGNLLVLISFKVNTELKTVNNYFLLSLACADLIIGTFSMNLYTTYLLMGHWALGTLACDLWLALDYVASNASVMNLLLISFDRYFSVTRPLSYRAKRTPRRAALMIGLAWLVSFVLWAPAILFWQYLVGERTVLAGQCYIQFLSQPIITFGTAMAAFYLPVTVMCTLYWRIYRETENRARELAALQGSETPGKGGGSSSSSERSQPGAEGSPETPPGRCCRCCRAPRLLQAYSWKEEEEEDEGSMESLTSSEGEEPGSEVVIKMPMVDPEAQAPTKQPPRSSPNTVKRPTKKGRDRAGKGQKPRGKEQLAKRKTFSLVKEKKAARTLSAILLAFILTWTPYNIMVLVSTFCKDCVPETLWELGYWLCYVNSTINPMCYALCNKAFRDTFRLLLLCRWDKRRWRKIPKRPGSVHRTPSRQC
M1 antag = antagonists of human M1 muscarinic receptor. AID 588852. hit rate 1.3% among 360,000. inhibition, % at 3 µM. CHO-K1 hM1, Fluo-8 calcium fluorescence, ACh EC80 antagonist. P11229;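 active = percent inhibition above its own plate's cutoff, namely the mean of that plate's compound wells plus 3 SD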;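 also: peak over basal fluorescence ratio during 140 s after agonist addition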
M1 ag parental = nonselective activator or artifact in parental CHO-K1 cells; Fluo-8 calcium fluorescence; scaled to maximal ATP response, vehicle zero; activation, % at 3 µM; hit rate 0.48% among 360,000; AID 602248; in the data active = activation above about 15%;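 also: untransfected CHO-K1 host cells lacking M1 receptor as counterscreen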
CHO-K1 Ca antag = counter-screen for M1 antagonists: effect in parental CHO-K1 cells; ATP-induced calcium, Fluo-8 fluorescence; hit rate 0.6% among 360,000; inhibition, % at 3 µM;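 active = inhibition above a per-plate cutoff, the plate's mean sample inhibition plus 3 SD, cut at about 24% in these data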
M1 PAM parental = nonselective activator or artifact in parental CHO-K1 calcium assay; activation, % at 3 µM; hit rate 0.02% among 360,000; ATP EC20, Fluo-8 calcium fluorescence; 0% at ATP EC20, 100% at ATP max;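 active = activation above the run cutoff, the mean activation of all test compounds plus 3 SD, cut at about 40% in these data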;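 also: peak over basal fluorescence ratio in a 140 s read after ATP addition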
M1 PAM = positive allosteric modulators of human M1 muscarinic receptor. CHO-K1 hM1, Fluo-8 calcium fluorescence, ACh EC20; 0% = ACh EC20, 100% = maximal ACh. activation, % at 3 µM. hit rate 0.088% among 360,000. AID 588819; in the data active = activation above about 19%, passing the limit was not always enough
Hits are given with their value; – = inactive; · = no result given. In the library only some 2.3% were active in any assay of this set; here they are far more common.

SMILES	CHRM1 agonist	M1 antag	M1 ag parental	CHO-K1 Ca antag	M1 PAM parental	M1 PAM
OC(CNCCNc1ncccc1C(F)(F)F)Cn1ccc2ccccc21 (centres undefined)	20	–	–	–	–	–
Cc1oc(C(C)(C)C)cc1C(=O)NCc1ccc2c(c1)OCO2	–	–	–	–	–	–
C(=C\c1ccccc1)/CN1CCN(C(c2ccccc2)c2nnnn2-c2ccc3c(c2)OCCO3)CC1 (centres undefined)	–	95	–	–	–	–
COc1cccc(C(=O)N2CCN(c3ccc(N4CCOCC4)nn3)CC2)c1	–	–	–	–	–	–
CCn1c2ccccc2c2nc3cc(C(=O)O)ccc3nc21	–	–	–	24	–	–
COc1ccc(C(C#N)=Cc2cccc(OC)c2OC)cc1	–	–	–	–	–	–
C#CCOCCOCCOCCNc1nc(N2CCN(C(=O)CCCCCCCCCCNC(=O)Cn3cc(CCCCCN)nn3)CC2)nc(N2CCN(C(=O)CCCCCCCCCCNC(=O)Cn3cc(CCCCCN)nn3)CC2)n1	–	39	–	–	–	–
CN1CCN(S(=O)(=O)c2cccc(C(=O)NCCC3=CCCCC3)c2)CC1	–	–	–	–	–	–
Cc1ccccc1CN1C(=O)/C(=C\c2ccc(C(=O)NCCN3CCOCC3)cc2)Sc2ccccc21	–	–	–	–	–	–
CC(Oc1ccccc1F)C(=O)NNC(=O)C1CC(=O)N(c2ccc3c(c2)OCCO3)C1 (centres undefined)	–	–	–	–	–	–
CC(=O)N1CCN(S(=O)(=O)c2cccc(C(=O)NNC(=O)Cn3nc(C)cc3C)c2)CC1	–	–	–	–	–	–
CCOC(=O)C1(Cc2cccc(F)c2)CCN(C(=O)Cn2cnnn2)CC1	–	–	–	–	–	–
Nc1ccc(-c2c3ccc(=O)cc-3oc3cc(O)ccc23)cc1C(=O)O	278	55	133	27	–	–
Cc1cc(N2CCCCC2)nc(NCc2ccccc2)n1	21	–	20	–	–	–
CC1(C)OC(=O)C2=C(C[C@@H](CCc3ccccc3)O[C@H]2CCc2cccc(Cl)c2)O1	·	·	–	–	–	·
CCCS(=O)(=O)N1CCCC(C(=O)NCCN(Cc2ccccc2)C(C)C)C1 (centres undefined)	–	–	–	31.9	–	–
CN1CCN(/C=N/c2c(C#N)cnn2-c2ccccc2)CC1	–	30.0	–	–	–	–
O=C(Cn1nc(C(=O)O)c2ccccc2c1=O)Nc1cccc(S(=O)(=O)N2CCCC2)c1	–	–	–	–	–	–
CCc1noc(C)c1C(=O)N(CCC(C)C)c1c(N)n(Cc2ccccc2)c(=O)[nH]c1=O	–	–	–	–	–	–
COc1ccc(CC(N)c2csc(Nc3nncc4ccccc34)n2)cc1 (centres undefined)	–	–	–	–	–	–
CC1(C2CCC3C4CCC5CC6(CCC5(C)C4C(=O)CC32C)OCCO6)OCCO1 (centres undefined)	–	–	–	–	–	25
Cn1c(=O)c2c(ncn2CC(=O)Nc2ccc(N3CCOCC3)cc2)n(C)c1=O	–	–	–	25	–	–
N=C1/C(=C\c2coc3ccc(O)cc3c2=O)C(=O)N=C2SC=CN12	25.3	–	33.0	–	–	–
C[C@H](CO)N1C[C@H](C)[C@@H](CN(C)S(=O)(=O)c2ccccc2)Oc2ccc(NC(=O)Cn3cnnn3)cc2C1=O	–	34	–	–	–	–
CC(=O)c1ccccc1Oc1cc(NN2CCCCC2)c([N+](=O)[O-])cc1[N+](=O)[O-]	–	36.3	–	–	–	–
COc1ccc(C(=O)NNC(=S)NC(=O)C(C)(C)C)cc1	77	–	86	–	–	–
CC1(C)CC(=O)C([N+](=O)[O-])=C(NCCCC(=O)O)C1	–	–	–	–	–	–
Cc1ccc(-n2c(C)nc3c(cnn3-c3ccc(C)c(C)c3)c2=O)cc1C	–	–	–	–	–	–
COc1ccc(-c2csc(C(O)c3ccc(OC)cc3)n2)cc1 (centres undefined)	–	–	–	–	–	–
O=C(CCN1CCN2CCCC2C1)N1c2ccccc2Sc2ccc(Cl)cc21 (centres undefined)	–	83	–	–	–	–
